18 compounds from PubChem BioAssay (NCATS) can be followed below.

Assay [1] has as its target Glucocorticoid receptor (Homo sapiens) (UniProt P04150). Description: qHTS assay for small molecule antagonists of glucocorticoid receptor signaling (AID 588533; active = well fitted inhibition curve with a large enough effect in the signal ratio, with a control signal flat, not every such curve was filed as active; the % refers to the signal ratio;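 also: cells stimulated with 2 nM dexamethasone as agonist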; also: potency is read from the fitted curve at half-maximal effect). Summed up: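 Antagonist-mode qHTS: compound titrations added to GRE-bla HeLa cells, then dexamethasone 2 nM final; 18 h, 37 C. CCF4 FRET fluorescence normalized to dexamethasone and DMSO; IC50 from Hill fit.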
In general terms: In qHTS, concentration-response curves come from the screen itself.

The target in assay [2] is Thyroid hormone receptor beta (Homo sapiens) (UniProt P10828). Description: qHTS assay for small molecule antagonists of thyroid hormone receptor beta signaling (AID 588547; active = well fitted inhibition curve with a large enough effect in the signal ratio, with a control signal flat, not every such curve was filed as active; the % refers to the signal ratio;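 also: cells stimulated with 0.4 nM T3 agonist during compound exposure; series mostly up to about 77 µM; % is scaled to controls: 0 for no effect and ±100 for the full control effect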). The note with it: TR-UAS-bla HEK293, beta-lactamase ratio, antagonist mode, 18 h. Summed up: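 TR-UAS-bla GripTite HEK293 cells in 2% charcoal/dextran FBS medium were preincubated 4 h at 37 C, given compound (0.59 nM to 92 uM) plus 0.4 nM T3 (final) for 18 h, then CCF4 for 2 h at RT; Hill fit gave IC50.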
Thyroid hormone receptor beta (Homo sapiens), sequence (P10828 whole entry, looked up): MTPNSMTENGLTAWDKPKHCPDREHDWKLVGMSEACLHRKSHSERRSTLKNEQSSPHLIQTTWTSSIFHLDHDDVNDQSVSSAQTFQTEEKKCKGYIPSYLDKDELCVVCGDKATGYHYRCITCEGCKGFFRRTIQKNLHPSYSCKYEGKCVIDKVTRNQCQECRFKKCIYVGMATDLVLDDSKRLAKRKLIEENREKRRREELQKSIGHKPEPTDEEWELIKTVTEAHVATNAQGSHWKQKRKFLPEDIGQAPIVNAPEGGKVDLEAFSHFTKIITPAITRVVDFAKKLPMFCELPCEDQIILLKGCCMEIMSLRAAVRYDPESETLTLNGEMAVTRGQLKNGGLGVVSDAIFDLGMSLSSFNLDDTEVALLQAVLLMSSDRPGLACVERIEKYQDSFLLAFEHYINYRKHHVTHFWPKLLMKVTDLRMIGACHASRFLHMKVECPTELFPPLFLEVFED

Assay [3] is described as follows: S16 Schwann cell PMP22 intronic element firefly luciferase assay (AID 624032; active = well fitted curve in the direction sought with a large enough effect; an effect the other way counts as inactive or inconclusive; also: nearly all actives have a fitted effect of over 30% in size; also: potency is read from the fitted curve at half-maximal effect). Summed up: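 Rat S16 Schwann cells stably carrying a PMP22 intronic element-driven Fluc reporter were seeded overnight, then exposed to compounds for 24 h at 37 °C. Luminescence was normalized to PTC124 (positive control) and DMSO (0% activity).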
A short description of assay [4]: S16 Schwann cell PMP22 intronic element beta-lactamase assay (AID 624044). Also: nearly all actives have a fitted effect of over 15% in size. Also: potency is read from the fitted curve at half-maximal effect. An outline of the steps: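 Rat S16 Schwann cells with beta-Lac driven by a PMP22 intronic element, compound-treated 24 h at 37 °C. LiveBLAzer FRET B/G read: 460 nm normalized to potassium clavulanate vs DMSO; 535 nm FRET as viability; concentration-effect curves classified.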
Assay [5] addresses Peroxisome proliferator-activated receptor delta (Homo sapiens) (UniProt Q03181). Nature of the assay: qHTS assay for small molecule agonists of peroxisome proliferator-activated receptor delta signaling (AID 588534).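 Also: 0% = DMSO basal wells and 100% = positive control agonist at 10 µM.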 Summed up: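 Cell-based beta-lactamase reporter assay run in agonist mode: cells seeded and incubated 5 hrs at 37 C, compounds added and incubated 18 hrs at 37 C. CCF4 dye fluorescence read after 2 hrs at RT; EC50 and efficacy from Hill fits.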

In assay [6] the target is Thyroid hormone receptor beta (Homo sapiens) (UniProt P10828). Description: qHTS assay for small molecule agonists of thyroid hormone receptor beta signaling (AID 588545). An outline of the steps: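 Cells (2500/well) were seeded, incubated 4 hrs at 37 C, dosed with a compound series, incubated 18 hrs, loaded with CCF4 dye for 2 hrs at RT, then read for fluorescence. Data were scaled between DMSO (0%) and 10 nM T3 (100%).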

A short description of assay [7]: qHTS assay for small molecule antagonists of retinoid X receptor alpha signaling (AID 588546; active = well fitted inhibition curve with a large enough effect in the signal ratio, with a control signal flat, not every such curve was filed as active; the % refers to the signal ratio; also: potency is read from the fitted curve at half-maximal effect;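 as to max response: cells stimulated with 9-cis-retinoic acid as agonist; % is scaled to controls: 0 for no effect and ±100 for the full control effect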). The note with it: HEK293T RXRa-UAS-bla, beta-lactamase ratio, antagonist mode; measured here: W530 green channel, cytotoxicity proxy. An outline of the steps: (§1)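 Beta-lactamase reporter inhibition, read as CCF4 fluorescence ratio (ex 405, em 460/530 nm) after 2 h at RT. HEK293T UAS-bla cells, 2500/well, were stimulated with 9-cis-RA at 500 or 100 nM final alongside test compound for 18 h at 37 C.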

Assay [8] addresses Retinoic acid receptor RXR-alpha (Homo sapiens) (UniProt P19793). The description is as above. The note with it: HEK293T RXRa-UAS-bla, beta-lactamase ratio, antagonist mode. An outline of the steps: as §1
The target of assay [9] is Luciferin 4-monooxygenase (Photinus pyralis) (UniProt P08659). Description: Biochemical firefly luciferase enzyme assay for NPC (AID 624030; active = well fitted curve in the direction sought with a large enough effect; an effect the other way counts as inactive or inconclusive;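 also: purified P. pyralis luciferase at 10 nM with luciferin and ATP substrate; series mostly up to about 59 µM; 0% = DMSO and -100% = full luciferase inhibition by PTC124 control; nearly all actives have a fitted effect of over 70% in size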). An outline of the steps: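 Counter-screen for direct inhibition of the luciferase enzyme by approved-drug library compounds, run at 10 nM enzyme in 50 mM Tris acetate (final). Luminescence was read within 5 min of enzyme-buffer addition and normalized to PTC124 versus DMSO (0%).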
Luciferin 4-monooxygenase (Photinus pyralis), sequence (P08659 whole entry, looked up): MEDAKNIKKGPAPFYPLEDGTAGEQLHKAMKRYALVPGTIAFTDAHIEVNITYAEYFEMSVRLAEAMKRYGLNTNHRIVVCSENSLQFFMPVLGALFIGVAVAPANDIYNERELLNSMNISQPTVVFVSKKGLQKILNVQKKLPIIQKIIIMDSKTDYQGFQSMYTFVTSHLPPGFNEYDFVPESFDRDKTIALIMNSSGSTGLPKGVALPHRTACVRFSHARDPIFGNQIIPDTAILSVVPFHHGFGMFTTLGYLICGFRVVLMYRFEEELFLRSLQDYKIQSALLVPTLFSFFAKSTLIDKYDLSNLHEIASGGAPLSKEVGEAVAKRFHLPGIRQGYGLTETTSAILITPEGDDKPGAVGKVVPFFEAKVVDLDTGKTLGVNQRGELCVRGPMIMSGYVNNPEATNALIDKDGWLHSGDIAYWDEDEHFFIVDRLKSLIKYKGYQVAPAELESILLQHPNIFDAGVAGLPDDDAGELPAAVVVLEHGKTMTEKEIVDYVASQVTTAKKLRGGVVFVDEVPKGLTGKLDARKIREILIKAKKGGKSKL

The target of assay [10] is Glutaminase kidney isoform, mitochondrial (Homo sapiens) (UniProt O94925). Nature of the assay: qHTS for Inhibitors of Glutaminase (GLS): LOPAC Validation (AID 624146; active = well fitted curve in the direction sought with a large enough effect; an effect the other way counts as inactive or inconclusive;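 also: glutamate product detected by oxidase and peroxidase coupled Amplex red fluorescence gain; series mostly up to about 46 µM; % is scaled to controls: 0 for no effect and ±100 for the full control effect; nearly all actives have a fitted effect of over 60% in size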). Summed up:
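Coupled fluorescence readout: glutamate oxidase/HRP/Amplex Red detect glutamate formed by hKGA from L-glutamine (1 mM solution added). Buffer 45 mM KH2PO4 pH 8.2, 0.02% Tween-20; reads at t0 and 30 min RT.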

Assay [11] is described as follows: qHTS assay for small molecule antagonists of peroxisome proliferator-activated receptor delta signaling (AID 588535; active = well fitted inhibition curve with a large enough effect in the signal ratio, with a control signal flat, not every such curve was filed as active; the % refers to the signal ratio;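 as to max response: cells co-treated with a PPAR-delta agonist as stimulator during compound exposure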). The note with it: HEK293T PPARd-UAS-bla, beta-lactamase FRET ratio, 18 h; 460 nm channel. An outline of the steps:
(§2)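 GeneBLAzer PPAR-delta-UAS-bla HEK293T cells in medium with 2% charcoal/dextran FBS were preincubated 5 hrs at 37 C, then given compounds, incubated 18 hrs at 37 C, and read by CCF4 beta-lactamase fluorescence; IC50 from Hill fits.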

The target of assay [12] is Peroxisome proliferator-activated receptor delta (Homo sapiens) (UniProt Q03181). Described as above. An outline of the steps: as §2
Peroxisome proliferator-activated receptor delta (Homo sapiens), sequence (Q03181 whole entry, looked up): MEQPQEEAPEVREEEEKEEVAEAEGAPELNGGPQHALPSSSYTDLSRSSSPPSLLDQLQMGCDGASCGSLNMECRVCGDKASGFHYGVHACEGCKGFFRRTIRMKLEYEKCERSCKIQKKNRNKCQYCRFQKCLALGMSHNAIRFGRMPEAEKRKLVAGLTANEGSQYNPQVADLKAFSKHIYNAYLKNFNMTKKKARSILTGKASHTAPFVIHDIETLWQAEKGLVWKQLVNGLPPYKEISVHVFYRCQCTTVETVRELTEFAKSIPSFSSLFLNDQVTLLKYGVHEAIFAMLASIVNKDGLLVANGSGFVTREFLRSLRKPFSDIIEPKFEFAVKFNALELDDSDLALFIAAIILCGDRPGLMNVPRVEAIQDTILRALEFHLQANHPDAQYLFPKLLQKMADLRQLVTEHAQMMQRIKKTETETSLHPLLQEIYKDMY
Assay [13] has as its target Peroxisome proliferator-activated receptor gamma (Homo sapiens) (UniProt P37231). Nature of the assay: qHTS assay for small molecule agonists of peroxisome proliferator-activated receptor gamma signaling (AID 588536; active = well fitted curve in the direction sought with a large enough effect in the signal ratio, with a control signal flat, not every such curve was filed as active; the % refers to the signal ratio;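 also: 0% = DMSO basal wells and 100% = rosiglitazone at 2 µM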). Summed up: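 Test agents, titrated, stimulated HEK293 UAS-bla cells overnight (16 h, 37 C). Substrate CCF4 was then added for two hours at room temperature before fluorescence reading.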

The target is the same in assay [14]. Nature of the assay: qHTS assay for small molecule antagonists of peroxisome proliferator-activated receptor gamma signaling (AID 588537; active = well fitted inhibition curve with a large enough effect in the signal ratio, with a control signal flat, not every such curve was filed as active; the % refers to the signal ratio;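 also: reporter cells co-stimulated with 50 nM rosiglitazone agonist during compound treatment; % of control where 0% means no effect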). An outline of the steps: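 PPAR-gamma-UAS-bla HEK293 cells (3000/well, 1% charcoal/dextran-stripped FBS) were preincubated 6-6.5 h at 37 C, given titrated compounds, then stimulated with 50 nM rosiglitazone for 16 h. Beta-lactamase activity was read with CCF4 dye; IC50 came from Hill fits.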

The target in assay [15] is Vitamin D3 receptor (Homo sapiens) (UniProt P11473). Description: qHTS assay for small molecule antagonists of vitamin D receptor signaling (AID 588541).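 Also: receptor activated by calcitriol during compound treatment; series mostly up to about 77 µM; % is scaled to controls: 0 for no effect and ±100 for the full control effect.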 An outline of the steps:
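VDR-UAS-bla HEK293T cells (2000/well, 2% charcoal-stripped FBS) were treated with titrated compounds plus 1-alpha,25-dihydroxyvitamin D3 (50 nM or 3 nM final) for 16 h at 37 C. CCF4 beta-lactamase fluorescence was read; Hill fits gave IC50.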

For assay [16], the target named is Voltage-gated inwardly rectifying potassium channel KCNH2 (Homo sapiens) (UniProt Q12809). Nature of the assay: qHTS Assay for Small Molecule Inhibitors of the Human hERG Channel Activity (AID 588834; active = well fitted curve in the direction sought with a large enough effect; an effect the other way counts as inactive or inconclusive;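 also: top concentration of the series differs between compounds; % is scaled to controls: 0 for no effect and ±100 for the full control effect; lower thallium flux fluorescence means stronger hERG block; nearly all actives have a fitted effect of over 50% in size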). An outline of the steps: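 U2OS cells BacMam-transduced with hERG, 2000 cells/well, compound ~10 min at 37 °C before stimulation buffer. FluxOR thallium flux fluorescence read kinetically on FDSS; decrease indicates block; AC50 from Hill fits.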
Voltage-gated inwardly rectifying potassium channel KCNH2 (Homo sapiens), sequence (Q12809 whole entry, looked up): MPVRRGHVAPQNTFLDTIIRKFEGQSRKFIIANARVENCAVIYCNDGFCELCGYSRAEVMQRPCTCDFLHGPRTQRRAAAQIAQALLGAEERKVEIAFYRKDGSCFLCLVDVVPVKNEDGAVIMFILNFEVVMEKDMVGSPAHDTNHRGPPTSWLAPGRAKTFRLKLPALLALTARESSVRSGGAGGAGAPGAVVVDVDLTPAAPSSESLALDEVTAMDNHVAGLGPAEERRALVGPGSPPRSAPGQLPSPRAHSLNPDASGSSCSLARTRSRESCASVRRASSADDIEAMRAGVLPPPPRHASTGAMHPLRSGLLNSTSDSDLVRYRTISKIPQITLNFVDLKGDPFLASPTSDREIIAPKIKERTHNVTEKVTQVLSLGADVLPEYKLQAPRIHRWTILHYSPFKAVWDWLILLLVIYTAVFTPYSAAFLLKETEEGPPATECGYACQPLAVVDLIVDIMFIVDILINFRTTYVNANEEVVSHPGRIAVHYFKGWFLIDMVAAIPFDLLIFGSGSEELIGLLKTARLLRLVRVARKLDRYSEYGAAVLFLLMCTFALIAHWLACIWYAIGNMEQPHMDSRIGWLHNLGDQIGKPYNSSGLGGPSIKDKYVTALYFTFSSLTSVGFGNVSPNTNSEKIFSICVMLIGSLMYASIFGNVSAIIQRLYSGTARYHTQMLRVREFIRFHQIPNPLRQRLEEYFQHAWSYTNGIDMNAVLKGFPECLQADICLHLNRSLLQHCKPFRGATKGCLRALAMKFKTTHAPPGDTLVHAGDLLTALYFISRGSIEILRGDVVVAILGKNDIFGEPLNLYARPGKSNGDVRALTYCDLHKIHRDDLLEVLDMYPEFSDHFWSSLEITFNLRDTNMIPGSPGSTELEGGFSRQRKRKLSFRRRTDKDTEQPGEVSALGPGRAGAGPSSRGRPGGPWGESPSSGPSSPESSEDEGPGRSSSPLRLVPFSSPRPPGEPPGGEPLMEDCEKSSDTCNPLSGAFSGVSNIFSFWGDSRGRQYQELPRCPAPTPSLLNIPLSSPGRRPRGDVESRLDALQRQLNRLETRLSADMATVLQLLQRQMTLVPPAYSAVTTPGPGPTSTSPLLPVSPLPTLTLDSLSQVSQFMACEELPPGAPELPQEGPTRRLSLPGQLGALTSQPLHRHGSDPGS

Assay [17] can be described thus: S16 Schwann cell viability assay (CellTiter-Glo assay) (AID 624031; active = well fitted curve in the direction sought with a large enough effect; an effect the other way counts as inactive or inconclusive;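 also: cellular ATP luminescence as a viability measure; series mostly up to about 58 µM; plate controls were DMSO-treated cells for no effect and cell-free wells for full effect; nearly all actives have a fitted effect of over 70% in size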). An outline of the steps:
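Native S16 rat Schwann cells, 500-750 cells/well in DMEM with 10% FBS, dosed with compound after overnight culture and incubated 24h at 37 degree Celsius/5% CO2. Viability by CellTiter-Glo luminescence; % activity normalized to no-cell wells and DMSO-treated cells.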
(In general: In ATP-based viability assays light output follows the ATP content of the culture.)

Assay [18] can be described thus: qHTS for Inhibitors of the vitamin D receptor (VDR): Hit Validation using a Texas Red Assay (AID 602201; active = well fitted curve in the direction sought with a large enough effect; an effect the other way counts as inactive or inconclusive; also: % is scaled to controls: 0 for no effect and ±100 for the full control effect). Summed up: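 Fluorescence polarization (Ex 595/Em 615 nm) of Texas Red (7 nM) with 1.5 uM VDR-LBD and LG19078 (final concentrations). Compounds were incubated for 2 hours at room temperature.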
Assay [19] in a line: qHTS assay for small molecule agonists of retinoid X receptor alpha signaling (AID 588544). The note with it: HEK293T RXRa-UAS-bla, beta-lactamase reporter, 18 h; 530 nm emission.
Assay [20] has as its target Retinoic acid receptor RXR-alpha (Homo sapiens) (UniProt P19793). The description is as above.

Values joined by “and” are separate entries in the source; they are usually repeats but may differ in a detail not shown here. Equal entries are not always repeated. Records with an inconclusive call do not appear. Active and inactive are the calls of the source. Unless noted, calls follow the shape of the full dose curve.

Glucocorticoid receptor (Homo sapiens), sequence (P04150 whole entry, looked up): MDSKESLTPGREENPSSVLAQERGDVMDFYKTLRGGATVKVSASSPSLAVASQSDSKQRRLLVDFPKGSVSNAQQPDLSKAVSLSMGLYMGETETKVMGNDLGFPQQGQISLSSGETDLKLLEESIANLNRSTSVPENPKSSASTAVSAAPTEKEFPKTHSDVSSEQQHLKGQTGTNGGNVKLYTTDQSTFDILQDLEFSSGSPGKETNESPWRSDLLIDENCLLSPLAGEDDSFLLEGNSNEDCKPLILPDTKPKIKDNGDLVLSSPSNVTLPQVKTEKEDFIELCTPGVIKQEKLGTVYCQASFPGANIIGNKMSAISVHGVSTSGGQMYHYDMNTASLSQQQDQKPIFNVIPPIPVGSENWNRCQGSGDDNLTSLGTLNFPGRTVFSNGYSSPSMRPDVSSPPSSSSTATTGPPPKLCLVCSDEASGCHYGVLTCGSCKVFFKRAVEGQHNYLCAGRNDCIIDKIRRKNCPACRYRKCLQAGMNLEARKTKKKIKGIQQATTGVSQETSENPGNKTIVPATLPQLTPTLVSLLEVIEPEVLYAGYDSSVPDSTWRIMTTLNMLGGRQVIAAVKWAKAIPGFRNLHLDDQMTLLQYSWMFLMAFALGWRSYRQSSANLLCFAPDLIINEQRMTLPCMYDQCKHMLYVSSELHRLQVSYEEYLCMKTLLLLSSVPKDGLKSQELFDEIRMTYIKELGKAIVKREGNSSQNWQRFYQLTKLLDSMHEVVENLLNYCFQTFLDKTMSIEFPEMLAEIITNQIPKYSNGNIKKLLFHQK
Vitamin D3 receptor (Homo sapiens), sequence (P11473 whole entry, looked up): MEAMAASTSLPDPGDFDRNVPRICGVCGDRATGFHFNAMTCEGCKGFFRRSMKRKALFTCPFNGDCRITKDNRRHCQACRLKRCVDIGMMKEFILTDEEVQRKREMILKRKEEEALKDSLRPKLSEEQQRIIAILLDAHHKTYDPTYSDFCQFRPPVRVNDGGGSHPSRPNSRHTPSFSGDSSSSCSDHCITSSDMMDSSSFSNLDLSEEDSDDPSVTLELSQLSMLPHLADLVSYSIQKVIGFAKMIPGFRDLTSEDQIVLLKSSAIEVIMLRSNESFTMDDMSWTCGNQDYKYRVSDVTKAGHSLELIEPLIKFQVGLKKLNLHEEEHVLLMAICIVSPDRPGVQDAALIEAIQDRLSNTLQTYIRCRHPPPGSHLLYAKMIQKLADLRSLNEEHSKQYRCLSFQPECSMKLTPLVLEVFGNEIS
Peroxisome proliferator-activated receptor gamma (Homo sapiens), sequence (P37231 whole entry, looked up): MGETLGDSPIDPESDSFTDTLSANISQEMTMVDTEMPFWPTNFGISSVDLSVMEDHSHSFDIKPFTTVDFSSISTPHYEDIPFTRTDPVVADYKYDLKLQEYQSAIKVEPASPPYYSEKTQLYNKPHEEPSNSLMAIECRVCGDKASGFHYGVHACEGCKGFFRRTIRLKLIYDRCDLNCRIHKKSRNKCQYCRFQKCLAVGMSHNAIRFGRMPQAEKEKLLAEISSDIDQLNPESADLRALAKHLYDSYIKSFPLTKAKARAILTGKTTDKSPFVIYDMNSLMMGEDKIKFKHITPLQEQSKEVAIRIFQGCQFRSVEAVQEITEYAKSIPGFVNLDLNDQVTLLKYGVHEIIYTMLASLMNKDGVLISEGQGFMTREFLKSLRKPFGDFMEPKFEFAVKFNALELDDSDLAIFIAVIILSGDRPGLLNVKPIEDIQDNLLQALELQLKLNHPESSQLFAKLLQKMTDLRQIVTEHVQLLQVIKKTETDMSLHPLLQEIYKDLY
Retinoic acid receptor RXR-alpha (Homo sapiens), sequence (P19793 whole entry, looked up): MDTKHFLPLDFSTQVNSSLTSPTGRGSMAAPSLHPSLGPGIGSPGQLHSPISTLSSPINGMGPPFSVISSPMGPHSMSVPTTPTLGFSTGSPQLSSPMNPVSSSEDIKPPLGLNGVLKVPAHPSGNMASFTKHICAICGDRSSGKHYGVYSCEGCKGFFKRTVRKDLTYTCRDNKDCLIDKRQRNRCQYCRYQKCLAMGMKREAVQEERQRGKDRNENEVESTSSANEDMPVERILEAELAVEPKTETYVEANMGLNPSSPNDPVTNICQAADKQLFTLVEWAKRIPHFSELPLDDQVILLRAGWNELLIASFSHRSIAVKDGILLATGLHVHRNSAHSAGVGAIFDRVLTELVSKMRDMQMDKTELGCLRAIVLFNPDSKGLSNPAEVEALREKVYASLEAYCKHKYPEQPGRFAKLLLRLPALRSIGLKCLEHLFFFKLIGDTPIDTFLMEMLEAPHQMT

With `COc1cc2c(c(OC)c1OC)-c1ccc(OC)c(=O)cc1[C@@H](NC(C)=O)CC2`, the Potency entry in assay [1] was “inactive”. Besides, the activity change % (negative = inhibition) in [2] was -20.1% (inactive). For the same compound, the Potency in assay [3] is 0.102 µM (active); in [4], 0.0891 µM (active).
Turning to `CCCc1cc(=O)[nH]c(=S)[nH]1`, the result in assay [5] was inactive.
For `C[C@H]1O[C@@H](O[C@H]2[C@@H](O)C[C@H](O[C@H]3[C@@H](O)C[C@H](O[C@H]4CC[C@@]5(C)[C@H](CC[C@@H]6[C@@H]5CC[C@]5(C)[C@@H](C7=CC(=O)OC7)CC[C@]65O)C4)O[C@@H]3C)O[C@@H]2C)C[C@H](O)[C@@H]1O`, the Potency in [1] is 0.355 µM (active). The result in assay [6] was inactive.
`O=c1[nH]c2ccccc2n1C1CCN(CCCC(c2ccc(F)cc2)c2ccc(F)cc2)CC1`: the Potency result in assay [1], in [9] and in [10] was “inactive” throughout. Also, in assay [7], the max response was -25.7%. Besides, in assay [8], the Potency is 17.8 µM (active).
On to `Cc1ncc([N+](=O)[O-])n1CCO`, for which the compound was called inactive in assay [5].
With `CC[C@H](C)C(=O)O[C@H]1C[C@@H](C)C=C2C=C[C@H](C)[C@H](CC[C@@H]3C[C@@H](O)CC(=O)O3)[C@H]21`, the compound was called inactive in [5].
Same read-out and setting: the entry for `COc1cccc2c1C(=O)c1c(O)c3c(c(O)c1C2=O)C[C@@](O)(C(=O)CO)C[C@@H]3O[C@H]1C[C@H](N)[C@H](O)[C@H](C)O1` is “inactive”; for `O=c1[nH]cnc2c1ncn2[C@H]1CC[C@@H](CO)O1` it is “inactive”; for `O=C1NC(=O)C(c2ccccc2)(c2ccccc2)N1` it is “inactive”.
Still for that read-out and setting: with `CN(C)CCOC(C)(c1ccccc1)c1ccccn1` (stereo not drawn) the entry was “inactive”; with `C[C@@H]1C[C@H]2[C@@H]3CCC4=CC(=O)C=C[C@]4(C)[C@@]3(F)[C@@H](O)C[C@]2(C)[C@@]1(O)C(=O)CO`, “inactive”.
For `Cc1ccccc1C(OCCN(C)C)c1ccccc1` (stereo not drawn), the compound was classed as inactive in assay [5].
On to `Oc1cc(Cl)ccc1Oc1ccc(Cl)cc1Cl`, for which the outcome in [5], in [12], in assay [13], in assay [15] and in assay [6] was inactive. In addition, the max response was 38.5% in [11] and -6.33% in assay [7]. The Potency entry in assay [14], in [16], in [9], in assay [17], in assay [3] and in assay [4] was “inactive” throughout. For the same compound, the Potency in [8] is 44.7 µM (active).
Take `N=C(N)c1ccc(OCCCCCOc2ccc(C(=N)N)cc2)cc1`: the compound was called inactive in assay [5].
As to `Cc1cc(SCc2sc(-c3ccc(C(F)(F)F)c(F)c3)nc2C)ccc1OCC(=O)O`, the max response was 25.2% in [7] and -3.24% (inactive) in assay [8]. In addition, the call in assay [18] was inactive.
Take `CCCC(C)(COC(N)=O)COC(=O)NC(C)C` (stereo not drawn): the call in [13], in assay [15] and in assay [6] was inactive. Also, the Potency entry in [14], in assay [20], in assay [16], in assay [9], in [17] and in assay [3] was “inactive” in each case. For the same compound, the Potency entry in assay [10] was “inactive”. Besides, the max response in [19] was -3.14% and 6.33%; in assay [7], 3.28% and 3.87%; in assay [8] it was 1.9% (inactive) and -6.86% (inactive). Moreover, in assay [2], the activity change % (negative = inhibition) was 4.32% (inactive) and -7.39% (inactive).
`Clc1ccc(C(c2ccccc2Cl)C(Cl)Cl)cc1` (stereo not drawn): in assay [5], the result was inactive.
For the compound `C[C@]12C/C(=C/O)C(=O)C[C@@H]1CC[C@@H]1[C@@H]2CC[C@@]2(C)[C@H]1CC[C@]2(C)O`, the compound was called inactive in [6]. Besides, the Potency result in assay [16], in [9], in [17] and in assay [4] was “inactive” in each case.
